Experimental data published in PubChem BioAssay AID1159580 (chemical genetic matrix, 2015).
Several values for one entry are separate records, joined by “and”; a condition that tells them apart may be missing. Equal entries are not always repeated. In all, about 5,500 compounds went through this assay and about 2,000 (36%) were called active. Inconclusive results (about 18%) are left out. No stated cut-off is given here; in the data, active means normalized growth mostly below about 0.91 (no sharp cut-off); inconclusive means no clear call, values can overlap the other calls; inactive means mostly above about 0.92. The list shows a part of the results. Where a SMILES comes first, the peptide text is derived from it. The star is where a group is joined. For = O=C*

Experiment: chemical genetic growth profiling, strain panel (AID 1159580);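 further: tested at 20 µM; growth read once vehicle control cultures reached saturation at 30 °C; 1 = growth at the plate median or of vehicle wells; lower values mean less growth of the strain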
Details: growth OD

Measured: normalized growth

CSCCC(NC=O)C(=O)NC(Cc1ccccc1)C(=O)O (stereo not drawn) (For-Met-Phe-OH; configuration not given here)
inactive: S. cerevisiae deletion strains, locus YAL013W, strain DEP1, active compounds read low 1.02 | S. cerevisiae deletion strains, locus YBR021W, strain FUR4, active compounds read low 1.04 | S. cerevisiae deletion strains, locus YBR229C, strain ROT2, active compounds read low 1.01 | S. cerevisiae deletion strains, locus YCL029C, strain bik1, active compounds read low 1.03 | S. cerevisiae deletion strains, locus YDL035C, strain GPR1, active compounds read low 1.03 | S. cerevisiae deletion strains, locus YDL074C, strain BRE1, active compounds read low 1.02 | S. cerevisiae deletion strains, locus YDL101C, strain DUN1, active compounds read low 1.01 | S. cerevisiae deletion strains, locus YDL134C, strain PPH21, active compounds read low 1.03 | S. cerevisiae deletion strains, locus YDL185W, strain tfp1, active compounds read low 1.02 | S. cerevisiae deletion strains, locus YDL192W, strain arf1, active compounds read low 1.02 | S. cerevisiae deletion strains, locus YDR101C, strain arx1, active compounds read low 0.998 | S. cerevisiae deletion strains, locus YDR150W, strain NUM1, active compounds read low 1.01 | S. cerevisiae deletion strains, locus YDR162C, strain NBP2, active compounds read low 1.01 | S. cerevisiae deletion strains, locus YDR318W, strain mcm21, active compounds read low 1.02 | S. cerevisiae deletion strains, locus YDR388W, active compounds read low 1.02 | S. cerevisiae deletion strains, locus YDR502C, strain sam2, active compounds read low 1.01 | S. cerevisiae deletion strains, locus YEL061C, strain CIN8, active compounds read low 1.01 | S. cerevisiae deletion strains, locus YER110C, active compounds read low 1.02 | S. cerevisiae deletion strains, locus YER155C, strain BEM2, active compounds read low 1 | S. cerevisiae deletion strains, locus YER167W, strain BCK2, active compounds read low 1 | S. cerevisiae deletion strains, locus YGL078C, strain dbp3, active compounds read low 1.01 | S. cerevisiae deletion strains, locus YGL086W, strain mad1, active compounds read low 1 | S. cerevisiae deletion strains, locus YGL248W, strain PDE1, active compounds read low 1 | S. cerevisiae deletion strains, locus YGR135W, strain pre9, active compounds read low 1.02 | S. cerevisiae deletion strains, locus YGR229C, strain SMI1, active compounds read low 1.02 | S. cerevisiae deletion strains, locus YGR252W, strain gcn5, active compounds read low 1.03 | S. cerevisiae deletion strains, locus YHR030C, strain SLT2, active compounds read low 1.01 and 1.07 | S. cerevisiae deletion strains, locus YHR079C, strain IRE1 (second series), active compounds read low 1.02 | S. cerevisiae deletion strains, locus YHR079C, strain IRE1, active compounds read low 1.04 | S. cerevisiae deletion strains, locus YHR094C, strain hxt1, active compounds read low 1.02 | S. cerevisiae deletion strains, locus YHR129C, strain ARP1, active compounds read low 1 | S. cerevisiae deletion strains, locus YHR200W, strain rpn10, active compounds read low 1.03 | S. cerevisiae deletion strains, locus YIL066C, strain RNR3, active compounds read low 1.01 | S. cerevisiae deletion strains, locus YIL073C, strain SPO22, active compounds read low 1.08 | S. cerevisiae deletion strains, locus YIL125W, strain kgd1, active compounds read low 1.01 | S. cerevisiae deletion strains, locus YIR030C, strain dcg1, active compounds read low 1.01 | S. cerevisiae deletion strains, locus YJL095W, strain BCK1, active compounds read low 1 and 1.06 | S. cerevisiae deletion strains, locus YJL134W, strain LCB3, active compounds read low 1 | S. cerevisiae deletion strains, locus YJL168C, strain set2, active compounds read low 1.01 | S. cerevisiae deletion strains, locus YJL187C, strain SWE1 (second series), active compounds read low 1.01 | S. cerevisiae deletion strains, locus YJR043C, strain POL32, active compounds read low 1.01 | S. cerevisiae deletion strains, locus YJR066W, strain TOR1, active compounds read low 1.01 | S. cerevisiae deletion strains, locus YKL009W, strain mrt4, active compounds read low 1.02 | S. cerevisiae deletion strains, locus YKL068W, active compounds read low 1.01 | S. cerevisiae deletion strains, locus YKL085W, strain MDH1 (second series), active compounds read low 1.01 | S. cerevisiae deletion strains, locus YKL085W, strain MDH1, active compounds read low 1.01 | S. cerevisiae deletion strains, locus YKL190W, strain CNB1, active compounds read low 1.01 | S. cerevisiae deletion strains, locus YKR001C, strain vps1, active compounds read low 1.02 | S. cerevisiae deletion strains, locus YLR039C, strain RIC1, active compounds read low 1.06 | S. cerevisiae deletion strains, locus YLR058C, strain SHM2, active compounds read low 1.01 | S. cerevisiae deletion strains, locus YLR102C, strain apc9, active compounds read low 1.02 | S. cerevisiae deletion strains, locus YLR113W, strain HOG1, active compounds read low 0.978 | S. cerevisiae deletion strains, locus YLR262C, strain YPT6, active compounds read low 1.04 | S. cerevisiae deletion strains, locus YLR268W, strain sec22, active compounds read low 1.02 | S. cerevisiae deletion strains, locus YLR330W, strain CHS5, active compounds read low 1.01 | S. cerevisiae deletion strains, locus YLR342W, strain FKS1 (second series), active compounds read low 1.03 | S. cerevisiae deletion strains, locus YLR371W, strain rom2, active compounds read low 1.02 | S. cerevisiae deletion strains, locus YLR418C, strain cdc73, active compounds read low 1.06 | S. cerevisiae deletion strains, locus YML016C, strain PPZ1, active compounds read low 0.999 | S. cerevisiae deletion strains, locus YML032C, strain rad52, active compounds read low 1.02 | S. cerevisiae deletion strains, locus YML124C, strain tub3, active compounds read low 1.01 | S. cerevisiae deletion strains, locus YMR078C, strain ctf18, active compounds read low 1.01 | S. cerevisiae deletion strains, locus YMR223W, strain ubp8, active compounds read low 1.02 | S. cerevisiae deletion strains, locus YMR263W, strain SAP30, active compounds read low 1.01 | S. cerevisiae deletion strains, locus YMR307W, strain GAS1, active compounds read low 1.04 | S. cerevisiae deletion strains, locus YNL067W, strain RPL9B, active compounds read low 1.02 | S. cerevisiae deletion strains, locus YNL128W, strain TEP1, active compounds read low 1.04 | S. cerevisiae deletion strains, locus YNL183C, strain NPR1, active compounds read low 0.989 | S. cerevisiae deletion strains, locus YNL233W, strain BNI4, active compounds read low 1 | S. cerevisiae deletion strains, locus YNL250W, strain rad50, active compounds read low 1.01 | S. cerevisiae deletion strains, locus YNL271C, strain bni1, active compounds read low 1.02 | S. cerevisiae deletion strains, locus YNL298W, strain CLA4, active compounds read low 1.03 | S. cerevisiae deletion strains, locus YNL307C, strain MCK1, active compounds read low 1.03 | S. cerevisiae deletion strains, locus YNL322C, strain KRE1, active compounds read low 1.01 | S. cerevisiae deletion strains, locus YNR052C, strain pop2, active compounds read low 1.02 | S. cerevisiae deletion strains, locus YOL006C, strain TOP1, active compounds read low 0.99 | S. cerevisiae deletion strains, locus YOL012C, strain htz1 0.63 | S. cerevisiae deletion strains, locus YOL147C, strain pex11, active compounds read low 1.03 | S. cerevisiae deletion strains, locus YOR061W, strain CKA2, active compounds read low 1 | S. cerevisiae deletion strains, locus YOR069W, strain VPS5, active compounds read low 1.01 | S. cerevisiae deletion strains, locus YOR136W, strain idh2, active compounds read low 1.02 | S. cerevisiae deletion strains, locus YOR144C, strain elg1, active compounds read low 1.01 | S. cerevisiae deletion strains, locus YOR184W, strain ser1, active compounds read low 1.02 | S. cerevisiae deletion strains, locus YOR231W, strain MKK1, active compounds read low 1.02 | S. cerevisiae deletion strains, locus YOR316C, strain cot1, active compounds read low 1.03 | S. cerevisiae deletion strains, locus YPL055C, strain LGE1, active compounds read low 0.997 | S. cerevisiae deletion strains, locus YPL241C, strain CIN2, active compounds read low 1 | S. cerevisiae deletion strains, locus YPL256C, strain CLN2, active compounds read low 1.07 | S. cerevisiae deletion strains, locus YPR119W, strain clb2, active compounds read low 1.01 | S. cerevisiae deletion strains, locus YPR141C, strain kar3, active compounds read low 1.01 | S. cerevisiae deletion strains, locus YPR163C, strain tif3, active compounds read low 1.01 | S. cerevisiae deletion strains, locus YPR167C, strain met16, active compounds read low 1.03 | S. cerevisiae deletion strains, strain wtn01, active compounds read low 1.04 | S. cerevisiae strains, strain wild type, active compounds read low 1.01
